The supplement of paper PMC6897291

Columns and labels:
U-2932 [1] = assay: growth inhibition by drug alone (1 - RLU/untreated control) (fraction); higher = stronger inhibition; conditions: 177Lu-lilotomab satetraxetan 0 ug/ml
Method in brief: (§1)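 With or without 18 h pretreatment by a radiolabelled anti-CD37 antibody conjugate (~600 MBq/mg; 0.5 µg/ml RIVA, 1 µg/ml U-2932), RIVA and U-2932 cells were washed and plated at 3,000 cells/well. Pre-printed compound doses were 10/100 nM for RIVA and 10/1,000 nM for U-2932. Growth inhibition uses RealTime-Glo RLU relative to the untreated no-drug wells. The calculation is 1 − RLU/mean of 48 such wells per plate, with reads daily from day 3 after 1 h at 37°C.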

RIVA [2] = assay: as above; conditions: 177Lu-lilotomab satetraxetan 0 ug/ml
Method in brief: as §1

U-2932 [3] = assay: growth inhibition by drug plus 177Lu-lilotomab satetraxetan (1 - RLU/untreated control) (fraction); higher = stronger inhibition; conditions: 177Lu-lilotomab satetraxetan 1 ug/ml
Method in brief: as §1

RIVA [4] = assay: as above; conditions: 177Lu-lilotomab satetraxetan 0.5 ug/ml
Method in brief: as §1

Structure (SMILES)	growth inhibition by drug alone (U-2932 [1]; 10 nM, time (day): 3)	growth inhibition by drug alone (U-2932 [1]; 10 nM, time (day): 4)	growth inhibition by drug alone (U-2932 [1]; 10 nM, time (day): 5)	growth inhibition by drug alone (U-2932 [1]; 10 nM, time (day): 6)	growth inhibition by drug alone (U-2932 [1]; 1000 nM, time (day): 3)	growth inhibition by drug alone (U-2932 [1]; 1000 nM, time (day): 4)	growth inhibition by drug alone (U-2932 [1]; 1000 nM, time (day): 5)	growth inhibition by drug alone (U-2932 [1]; 1000 nM, time (day): 6)	growth inhibition by drug alone (RIVA [2]; 10 nM, time (day): 3)	growth inhibition by drug alone (RIVA [2]; 10 nM, time (day): 4)	growth inhibition by drug alone (RIVA [2]; 10 nM, time (day): 5)	growth inhibition by drug alone (RIVA [2]; 10 nM, time (day): 6)	growth inhibition by drug alone (RIVA [2]; 100 nM, time (day): 3)	growth inhibition by drug alone (RIVA [2]; 100 nM, time (day): 4)	growth inhibition by drug alone (RIVA [2]; 100 nM, time (day): 5)	growth inhibition by drug alone (RIVA [2]; 100 nM, time (day): 6)	growth inhibition by drug plus 177Lu-lilotomab satetraxetan (U-2932 [3]; 10 nM, time (day): 3)	growth inhibition by drug plus 177Lu-lilotomab satetraxetan (U-2932 [3]; 10 nM, time (day): 4)	growth inhibition by drug plus 177Lu-lilotomab satetraxetan (U-2932 [3]; 10 nM, time (day): 5)	growth inhibition by drug plus 177Lu-lilotomab satetraxetan (U-2932 [3]; 10 nM, time (day): 6)	growth inhibition by drug plus 177Lu-lilotomab satetraxetan (U-2932 [3]; 1000 nM, time (day): 3)	growth inhibition by drug plus 177Lu-lilotomab satetraxetan (U-2932 [3]; 1000 nM, time (day): 4)	growth inhibition by drug plus 177Lu-lilotomab satetraxetan (U-2932 [3]; 1000 nM, time (day): 5)	growth inhibition by drug plus 177Lu-lilotomab satetraxetan (U-2932 [3]; 1000 nM, time (day): 6)	growth inhibition by drug plus 177Lu-lilotomab satetraxetan (RIVA [4]; 10 nM, time (day): 3)	growth inhibition by drug plus 177Lu-lilotomab satetraxetan (RIVA [4]; 10 nM, time (day): 4)	growth inhibition by drug plus 177Lu-lilotomab satetraxetan (RIVA [4]; 10 nM, time (day): 5)	growth inhibition by drug plus 177Lu-lilotomab satetraxetan (RIVA [4]; 10 nM, time (day): 6)	growth inhibition by drug plus 177Lu-lilotomab satetraxetan (RIVA [4]; 100 nM, time (day): 3)	growth inhibition by drug plus 177Lu-lilotomab satetraxetan (RIVA [4]; 100 nM, time (day): 4)	growth inhibition by drug plus 177Lu-lilotomab satetraxetan (RIVA [4]; 100 nM, time (day): 5)	growth inhibition by drug plus 177Lu-lilotomab satetraxetan (RIVA [4]; 100 nM, time (day): 6)
CCc1cc(Nc2nccc(-c3c(-c4ccc(OC)c(C(=O)Nc5c(F)cccc5F)c4)nc4ccccn34)n2)c(OC)cc1N1CCC(N2CCN(S(C)(=O)=O)CC2)CC1	0.0467	-0.0848	-0.0609	-0.106	-0.14	-0.0216	-0.0601	-0.147	0.0601	-0.0266	-0.11	-0.339	0.205	0.0778	0.0473	-0.0711	-0.00397	0.0169	0.0318	0.0887	-0.153	0.0173	0.00224	-0.0976	0.374	0.514	0.532	0.545	0.381	0.455	0.481	0.461
Nc1nc(Cl)nc2c1ncn2[C@H]1C[C@H](O)[C@@H](CO)O1 [Cladribine]	-0.0123	-0.0135	-0.0163	0.0971	0.943	0.966	0.98	0.987									0.0179	0.0736	0.11	0.212	0.942	0.971	0.983	0.989	0.528	0.571	0.602	0.611	0.683	0.807	0.843	0.878
Nc1nc(F)nc2c1ncn2[C@@H]1O[C@H](CO)[C@@H](O)[C@@H]1O [Fludarabine (Fludara)]	0.0811	0.031	-0.102	-0.129	0.0221	0.000892	-0.0649	-0.0258									0.0486	0.0769	0.126	0.16	0.00481	0.105	0.131	0.185	0.546	0.58	0.591	0.585	0.504	0.553	0.573	0.585
CCCC(=O)[O-].[Na+] [Sodium butyrate]	-0.0432	-0.057	-0.0778	-0.0762	-0.0747	-0.0522	-0.0783	-0.149									-0.0586	-0.0574	-0.0479	-0.015	-0.0238	0.0387	0.0442	0.139	0.36	0.484	0.502	0.51	0.431	0.486	0.506	0.493
C=C1/C(=C\C=C2/CCC[C@]3(C)[C@@H]([C@H](C)/C=C/[C@H](C)C(C)C)CC[C@@H]23)C[C@@H](O)C[C@@H]1O [Doxercalciferol (Hectorol)]	0.174	0.125	0.0899	0.0598	0.106	0.132	0.147	0.128									0.15	0.183	0.229	0.36	0.0716	0.176	0.182	0.287	0.484	0.601	0.615	0.639	0.47	0.55	0.563	0.571
CCC(CC)CC1(C(=O)Nc2ccccc2SC(=O)C(C)C)CCCCC1	0.0325	0.00234	0.00914	0.0506	-0.0537	-0.0604	-0.0741	-0.00871									0.00638	0.0745	0.111	0.2	-0.0639	-0.00533	0.0344	0.206	0.496	0.541	0.564	0.567	0.369	0.456	0.462	0.476
CC[C@]1(O)C[C@H]2CN(CCc3c([nH]c4ccccc34)[C@@](C(=O)OC)(c3cc4c(cc3OC)N(C=O)[C@H]3[C@@](O)(C(=O)OC)[C@H](OC(C)=O)[C@]5(CC)C=CCN6CC[C@]43[C@@H]65)C2)C1 [Vincristine]	0.944	0.954	0.97	0.978	0.964	0.972	0.979	0.984									0.958	0.97	0.978	0.982	0.972	0.978	0.983	0.988	0.964	0.976	0.983	0.985	0.956	0.967	0.973	0.979
CS(=O)(=O)N1CCN(Cc2cc3nc(-c4cccc5[nH]ncc45)nc(N4CCOCC4)c3s2)CC1	-0.0712	-0.0515	-0.0456	0.0469	0.69	0.786	0.802	0.82	-0.0821	-0.12	-0.138	-0.212	0.604	0.409	0.327	0.221	-0.0212	-0.0112	0.0169	0.184	0.81	0.875	0.897	0.913	0.351	0.467	0.488	0.493	0.532	0.5	0.486	0.45
Oc1nc(-c2ccc(C(F)(F)F)cc2)nc2c1CSCC2	0.0264	0.0499	-0.0107	-0.0367	0.0107	0.081	0.0386	-0.0985	-0.012	-0.067	-0.12	-0.313	-0.101	-0.117	-0.135	-0.199	-0.00592	0.0339	0.0301	0.0994	-0.0747	0.0641	0.0547	0.062	0.347	0.483	0.51	0.519	0.424	0.518	0.521	0.496
CC(C)(C)c1[nH]cnc1/C=c1\[nH]c(=O)/c(=C/c2ccccc2)[nH]c1=O [NPI-2358 (Plinabulin)]	0.142	0.0848	0.0507	-0.0221	0.964	0.971	0.974	0.98									0.0693	0.123	0.165	0.213	0.968	0.975	0.98	0.984	0.505	0.546	0.548	0.574	0.955	0.967	0.972	0.976
CC(C)OC(=O)C1=CN(C(=O)c2ccc(F)c(F)c2)CC(C)(C)c2c1[nH]c1ccccc21	0.0404	-0.0052	-0.0866	-0.191	-0.0177	-0.00403	-0.0481	-0.039									0.0558	0.102	0.14	0.204	0.038	0.085	0.0862	0.162	0.587	0.594	0.614	0.598	0.546	0.595	0.608	0.597
COc1ccc(S(=O)(=O)Nc2cccnc2Nc2ccc(O)cc2)cc1	0.0231	-0.0101	-0.0159	0.0329	0.889	0.918	0.932	0.948									-0.0595	0.0116	0.0522	0.105	0.896	0.923	0.934	0.956	0.454	0.511	0.525	0.533	0.416	0.502	0.51	0.5
CCCCCCCCc1ccc(CCC(N)(CO)CO)cc1 [Fingolimod (FTY720)]	0.0955	0.0585	0.0453	-0.1	0.0228	0.0231	0.00428	-0.0571	0.0298	0.0648	-0.0103	-0.296	-0.16	-0.13	-0.129	-0.231	0.0534	0.0695	0.13	0.219	-0.0305	0.0614	0.0905	0.203	0.437	0.577	0.586	0.614	0.364	0.447	0.474	0.484
CC1(COc2ccc3c(c2)ncn3-c2ccc3cccc(N4CCC(N)CC4)c3n2)COC1	0.0766	0.0633	0.00938	-0.0623	0.0371	0.0705	-0.00181	0.0785	0.0318	-0.0103	-0.0736	-0.123	-0.25	-0.202	-0.209	-0.254	0.0763	0.118	0.168	0.194	0.257	0.342	0.386	0.516	0.618	0.628	0.633	0.631	0.449	0.485	0.466	0.463
CCn1c(-c2nonc2N)nc2cnc(Oc3cccc(NC(=O)c4ccc(OCCN5CCOCC5)cc4)c3)cc21	-0.134	-0.155	-0.145	-0.41	0.0463	0.0519	0.129	0.357									-0.198	-0.145	-0.0619	0.0328	0.279	0.292	0.374	0.603	0.46	0.522	0.558	0.578	0.439	0.515	0.547	0.569
CC(C)C(=O)Nc1ccc([N+](=O)[O-])c(C(F)(F)F)c1 [Flutamide (Eulexin)]	0.147	0.0928	0.0103	-0.0414	0.15	0.123	0.105	0.0519									0.105	0.202	0.26	0.327	0.175	0.211	0.291	0.385	0.611	0.616	0.649	0.663	0.534	0.562	0.599	0.626
Cc1csc(-c2nnc(Nc3ccc(Oc4ncccc4-c4ccnc(N)n4)cc3)c3ccccc23)c1	0.0562	-0.00651	0.0489	0.269	0.102	0.112	0.103	0.252									0.0788	0.121	0.207	0.449	0.271	0.306	0.344	0.538	0.482	0.52	0.572	0.659	0.496	0.552	0.581	0.676
CC(NC(=O)c1ccccc1/N=C/c1c(O)ccc2ccccc12)c1ccccc1 (stereo unspecified) [Sirtinol]	0.0874	0.0846	0.0103	-0.0559	0.00453	0.0486	-0.0294	-0.196									0.0459	0.0759	0.116	0.164	-0.00947	0.0904	0.0917	0.101	0.345	0.472	0.506	0.526	0.436	0.523	0.536	0.529
CN(C)CCCN=c1c2ccccc2n(C)c2[nH]c(=O)n(C)c(=O)c12	0.111	0.0704	-0.00376	-0.0149	0.0731	0.0794	0.011	0.0933									0.0369	0.0857	0.138	0.24	0.0936	0.125	0.147	0.272	0.529	0.576	0.589	0.604	0.563	0.592	0.601	0.604
